# Results: PubChem BioAssay (Tox21)
# Activity calls are given as the source filed them. The call rests on the fitted dose curve; in most records, active means well fitted curve in the direction sought with a large enough effect in the repeat runs; inconclusive means weak or mixed curves; inactive means flat fitted curve, though single readings scatter.
# Test: qHTS assay to test for compound auto fluorescence at 535 nm (green) in HepG2 cells (AID 720675)
# Conditions: green autofluorescence 485/535 nm, 1 h; series mostly up to 91.3 µM
row,SMILES,outcome
1,COC(=O)NC(=S)Nc1ccccc1NC(=S)NC(=O)OC,inactive
2,CCCCCOC(=O)c1ccccc1C(=O)OCCCCC,inactive
3,CC(C)OC(=O)Nc1ccccc1,inactive
4,C#CC(C)(C)NC(=O)c1cc(Cl)cc(Cl)c1,inactive
5,CC(C)C1(C)N=C(c2nc3ccccc3cc2C(=O)O)NC1=O (stereo unspecified),inactive
6,Clc1ccc(Cl)cc1,inactive
7,C=C(C)CCl,inactive
8,CC(C)(Cl)Cl,inactive
9,O=S(=O)(c1ccc(O)cc1)c1ccc(O)cc1,inactive
10,Oc1ccccc1Cl,inactive
11,O=NN1CCCCCCC1,inactive
12,Cc1cc(-c2cc(C)c(N)c(C)c2)cc(C)c1N,inactive
13,CN(C)N=O,inactive
14,CCCC1COC(Cn2cncn2)(c2ccc(Cl)cc2Cl)O1 (stereo unspecified),inactive
15,BrCCBr,inactive
16,Nc1ccc(Cc2ccc(N)cc2)cc1,inactive
17,CCCCCCCCCCCC#N,inactive
18,COP(N)(=O)SC (stereo unspecified),inactive
19,CCC12COCN1COC2,inactive

row,SMILES,outcome
1,O=[N+]([O-])c1ccc([As](=O)(O)O)cc1,inactive
2,CC(C)(C)C(O)(CCc1ccc(Cl)cc1)Cn1cncn1 (stereo unspecified),inactive
3,O=C(O)c1ccccn1,inactive
4,Cn1cc(-c2ccccc2)c(=O)c(-c2cccc(C(F)(F)F)c2)c1,inactive
5,CC(NC(C)(C)C)C(=O)c1cccc(Cl)c1 (stereo unspecified),inactive
6,CN=C=S,inactive
7,CCN(CC)c1ccccc1,inactive
8,c1cc2c3c(cccc3c1)CC2,inactive
9,CCC[N+](=O)[O-],inactive
10,CCOP(=S)(OCC)SCCSCC,inactive
11,CCN(CC)CCO,inactive
12,CCCN(CCC)N=O,inactive
13,c1ccc(OP(Oc2ccccc2)Oc2ccccc2)cc1,inactive
14,c1ccc(-c2ccccc2)cc1,inactive
15,Nc1ccccc1C(=O)O,inactive
16,CCOP(OCC)OCC,inactive
17,ClCc1cccnc1,inactive
18,NCC(O)c1ccc(O)cc1 (stereo unspecified),inactive

# Test: qHTS assay to test for compound auto fluorescence at 460 nm (blue) in HEK293 cells (AID 720678)
# Conditions: blue autofluorescence 405/460 nm; series mostly up to 91.3 µM
# Summary of the method: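 Blue read-out at excitation 405 nm and emission 460 nm follows overnight compound exposure of HEK293 cells at 37C in 5% CO2. Activity is given as auto fluorescence equivalency to triamterene.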
row,SMILES,outcome
1,COC(=O)NC(=S)Nc1ccccc1NC(=S)NC(=O)OC,inactive
2,CCCCCOC(=O)c1ccccc1C(=O)OCCCCC,inactive
3,CC(C)OC(=O)Nc1ccccc1,inactive
4,C#CC(C)(C)NC(=O)c1cc(Cl)cc(Cl)c1,inactive
5,CC(C)C1(C)N=C(c2nc3ccccc3cc2C(=O)O)NC1=O (stereo unspecified),inactive
6,Clc1ccc(Cl)cc1,inactive
7,C=C(C)CCl,inactive
8,CC(C)(Cl)Cl,inactive
9,O=S(=O)(c1ccc(O)cc1)c1ccc(O)cc1,inactive
10,Oc1ccccc1Cl,inactive
11,O=NN1CCCCCCC1,inactive
12,Cc1cc(-c2cc(C)c(N)c(C)c2)cc(C)c1N,inactive
13,CN(C)N=O,inactive
14,CCCC1COC(Cn2cncn2)(c2ccc(Cl)cc2Cl)O1 (stereo unspecified),inactive
15,BrCCBr,inactive
16,Nc1ccc(Cc2ccc(N)cc2)cc1,inactive
17,CCCCCCCCCCCC#N,inactive
18,COP(N)(=O)SC (stereo unspecified),inactive
19,CCC12COCN1COC2,inactive

row,SMILES,outcome
1,O=[N+]([O-])c1ccc([As](=O)(O)O)cc1,inactive
2,CC(C)(C)C(O)(CCc1ccc(Cl)cc1)Cn1cncn1 (stereo unspecified),inactive
3,O=C(O)c1ccccn1,inactive
4,Cn1cc(-c2ccccc2)c(=O)c(-c2cccc(C(F)(F)F)c2)c1,inactive
5,CC(NC(C)(C)C)C(=O)c1cccc(Cl)c1 (stereo unspecified),inactive
6,CN=C=S,inactive
7,CCN(CC)c1ccccc1,inactive
8,c1cc2c3c(cccc3c1)CC2,inactive
9,CCC[N+](=O)[O-],inactive
10,CCOP(=S)(OCC)SCCSCC,inactive
11,CCN(CC)CCO,inactive
12,CCCN(CCC)N=O,inactive
13,c1ccc(OP(Oc2ccccc2)Oc2ccccc2)cc1,inactive
14,c1ccc(-c2ccccc2)cc1,inactive
15,Nc1ccccc1C(=O)O,inactive
16,CCOP(OCC)OCC,inactive
17,ClCc1cccnc1,inactive
18,NCC(O)c1ccc(O)cc1 (stereo unspecified),inactive

# Test: qHTS assay to test for compound auto fluorescence at 590 nm (red) in HEK293 cells (AID 720679)
# Conditions: red autofluorescence 540/590 nm; series mostly up to 91.3 µM
# Summary of the method: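 Red channel, Ex/Em 540/590nm; signal expressed as equivalency to Rose Bengal sodium. HEK293, 2,000 cells/well, 10% dialyzed FBS; 23 nL compound pinned after 4-5 hr attachment; overnight 37C/5% CO2 before reading.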
row,SMILES,outcome
1,COC(=O)NC(=S)Nc1ccccc1NC(=S)NC(=O)OC,inactive
2,CCCCCOC(=O)c1ccccc1C(=O)OCCCCC,inactive
3,CC(C)OC(=O)Nc1ccccc1,inactive
4,C#CC(C)(C)NC(=O)c1cc(Cl)cc(Cl)c1,inactive
5,CC(C)C1(C)N=C(c2nc3ccccc3cc2C(=O)O)NC1=O (stereo unspecified),inactive
6,Clc1ccc(Cl)cc1,inactive
7,C=C(C)CCl,inactive
8,CC(C)(Cl)Cl,inactive
9,O=S(=O)(c1ccc(O)cc1)c1ccc(O)cc1,inactive
10,Oc1ccccc1Cl,inactive
11,O=NN1CCCCCCC1,inactive
12,Cc1cc(-c2cc(C)c(N)c(C)c2)cc(C)c1N,inactive
13,CN(C)N=O,inactive
14,CCCC1COC(Cn2cncn2)(c2ccc(Cl)cc2Cl)O1 (stereo unspecified),inactive
15,BrCCBr,inactive
16,Nc1ccc(Cc2ccc(N)cc2)cc1,inactive
17,CCCCCCCCCCCC#N,inactive
18,COP(N)(=O)SC (stereo unspecified),inactive
19,CCC12COCN1COC2,inactive

row,SMILES,outcome
1,O=[N+]([O-])c1ccc([As](=O)(O)O)cc1,inactive
2,CC(C)(C)C(O)(CCc1ccc(Cl)cc1)Cn1cncn1 (stereo unspecified),inactive
3,O=C(O)c1ccccn1,inactive
4,Cn1cc(-c2ccccc2)c(=O)c(-c2cccc(C(F)(F)F)c2)c1,inactive
5,CC(NC(C)(C)C)C(=O)c1cccc(Cl)c1 (stereo unspecified),inactive
6,CN=C=S,inactive
7,CCN(CC)c1ccccc1,inactive
8,c1cc2c3c(cccc3c1)CC2,inactive
9,CCC[N+](=O)[O-],inactive
10,CCOP(=S)(OCC)SCCSCC,inactive
11,CCN(CC)CCO,inactive
12,CCCN(CCC)N=O,inactive
13,c1ccc(OP(Oc2ccccc2)Oc2ccccc2)cc1,inactive
14,c1ccc(-c2ccccc2)cc1,inactive
15,Nc1ccccc1C(=O)O,inactive
16,CCOP(OCC)OCC,inactive
17,ClCc1cccnc1,inactive
18,NCC(O)c1ccc(O)cc1 (stereo unspecified),inactive
